# High-throughput results as filed in PubChem.
# An excerpt weighted towards active compounds, which were near 0.9% of everything screened.
# gsp antagonist = qHTS for Antagonists of gsp, the Etiologic Mutation Responsible for Fibrous Dysplasia/McCune-Albright Syndrome: qHTS; hit rate 0.4% among 340,000; Potency, µM (highest dose often 76.9 µM), inactives show at the top dose activity change, negative = inhibition, most hits filed as inhibitors; gsp-mutant cells, cAMP HTRF, 30 min; calls by dose curve; cell line not stated here;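 further: intracellular cAMP measured with PDE inhibitor Ro 20-1724 present during compound exposure; potency means the concentration at half of the fitted maximal effect; on the % scale 0 is the no-effect control and ±100 the full control effect; nearly all actives have a fitted effect of over 65% in size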
#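 Cells, 2000/well, grown 16–24 h in DMEM 10% FBS with 0.5 mg/ml G418, then compounds plus […] (300 uM addition stock), 30 min at 37C. cAMP read by HTRF (cAMP-d2 and anti-cAMP antibody-K in lysis buffer) after 30 min RT.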
# gsp agonist = qHTS for Agonist of gsp, the Etiologic Mutation Responsible for Fibrous Dysplasia/McCune-Albright Syndrome: qHTS; gsp mutant cells, cAMP HTRF, 30 min; AID 624287, 2012; Potency, µM (doses to about 76.9 µM), inactives show top-dose activation (cAMP increase), actives largely listed as activators; hit rate 0.13% among 340,000; active means well fitted activation curve with a large enough effect; inconclusive means small, poorly fitted or top-dose-only effect, or another doubt; inactive means no such curve, though single readings can be large or run the other way; cell line not stated here;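 further: phosphodiesterase inhibitor Ro 20-1724 added with compounds to block cAMP breakdown; potency means the concentration at half of the fitted maximal effect; nearly all actives have a fitted effect of over 60% in size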
#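 Cells stably selected in G418 were plated at 2000/well, grown 16-24 hr, then given compounds in DMSO with the PDE inhibitor […] (300 uM solution added) for 30 min at 37C; cAMP was read by HTRF.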
# RXFP1 agonist = qHTS Assay for Agonists of the Relaxin Receptor RXFP1; hit rate 0.3% among 370,000; Potency, µM (series often up to 57.5 µM), without a hit: top-dose activation, most hits filed as activators; Relaxin receptor 1 (Homo sapiens), Q9HBX9; HEK293T-RXFP1 cAMP TR-FRET, 30 min; response scale: percent of porcine relaxin response, buffer zero; active means well fitted activation curve with a large enough effect; inconclusive means small, poorly fitted or top-dose-only effect; further: potency means the concentration at half of the fitted maximal effect; on the % scale 0 is the no-effect control and ±100 the full control effect; nearly all actives have a fitted effect of over 60% in size
# Target sequence (Q9HBX9 whole entry, looked up): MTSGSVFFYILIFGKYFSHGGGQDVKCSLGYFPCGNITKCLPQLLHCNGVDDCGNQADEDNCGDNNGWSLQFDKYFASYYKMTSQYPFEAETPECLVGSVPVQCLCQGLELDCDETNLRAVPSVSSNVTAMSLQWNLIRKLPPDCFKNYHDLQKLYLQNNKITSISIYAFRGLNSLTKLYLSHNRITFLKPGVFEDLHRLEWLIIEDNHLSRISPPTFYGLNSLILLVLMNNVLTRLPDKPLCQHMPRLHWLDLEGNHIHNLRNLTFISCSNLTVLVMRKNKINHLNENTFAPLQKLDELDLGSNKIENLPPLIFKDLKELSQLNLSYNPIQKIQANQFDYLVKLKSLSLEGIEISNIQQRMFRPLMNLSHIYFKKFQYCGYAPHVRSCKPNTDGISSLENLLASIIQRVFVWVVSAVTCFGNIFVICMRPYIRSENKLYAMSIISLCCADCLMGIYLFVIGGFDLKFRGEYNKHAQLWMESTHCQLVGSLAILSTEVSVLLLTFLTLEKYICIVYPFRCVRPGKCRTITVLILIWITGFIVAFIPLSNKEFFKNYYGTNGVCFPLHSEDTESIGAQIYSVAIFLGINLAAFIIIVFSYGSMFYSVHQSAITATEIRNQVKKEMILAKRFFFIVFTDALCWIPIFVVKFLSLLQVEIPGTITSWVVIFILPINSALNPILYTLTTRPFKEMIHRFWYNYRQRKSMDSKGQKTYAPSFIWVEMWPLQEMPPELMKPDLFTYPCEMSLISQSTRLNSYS
#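 HEK293T cells stably expressing RXFP1 were pretreated with the PDE4 inhibitor Ro 20174, exposed to compounds for 30 min at 37C, lysed, and cAMP was read by TR-FRET. Data normalized to buffer (basal) and 29 nM porcine relaxin (100%).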
# RXFP1 antag = qHTS Assay for Antagonists of the Relaxin Receptor RXFP1 | hit rate 0.59% among 350,000 | activity change, negative = inhibition, % at 57.5 µM | HEK293-RXFP1, relaxin-stimulated cAMP HTRF, 30 min; active compounds read low | Relaxin receptor 1 (Homo sapiens), Q9HBX9;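 active means activity change of -60% or lower, but not beyond a set lower limit; inconclusive means change between -60% and -40%, or beyond the set limit; inactive means change above -40%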; further: on the % scale 0 is the no-effect control and ±100 the full control effect
# Starred values were filed as active, the others as inactive; u = inconclusive; x = no result shown; [ ] = remark or other dose.
SMILES,gsp antagonist,gsp agonist,RXFP1 agonist,RXFP1 antag
N#Cc1ccsc1NC(=O)CN1CCN(Cc2ccccc2)CC1,-4.2%,30.4%[15.4 µM],1.3%,-4.3
COCCn1c(=S)[nH]c2cc(C(=O)N3CCc4ccccc4C3)ccc2c1=O,-9.8%,-5.2%[15.4 µM],0.9%,-66.1*
Cc1noc(C)c1COc1ccccc1C(=O)N(C)Cc1ccc(C(C)(C)C)cc1,50.1µM*,-36.3%,-2.1%,-33.9
CNC(=S)N(Cc1ccco1)Cc1cc2cc(OC)c(OC)cc2[nH]c1=O,6.31µM*,-3.2%[15.4 µM],-0.1%,-2.5
Clc1ccc(-c2nnn3c2nc(NC2CCCCC2)c2ccccc23)cc1,x,x,0.3%,x
COc1ccc(C(=O)c2ccccc2)c2c(O)ccc(C(=O)c3ccccc3)c12,28.2µM*,-10.9%,0.2%,-20.7
O=C(CSc1nc2ccsc2c(=O)n1Cc1ccccc1F)NCc1ccccc1Cl,x,x,1.1%,-30.8
O=C1COc2ccc(-c3cc(-c4ccccc4)c4c(n3)-c3cc(Cl)ccc3OC4)cc2N1,x,x,-0.4%,x
Clc1ccccc1N=C1NN=C(c2cccs2)CS1,4.2%,0.0%[15.4 µM],0.7%,-82.9*
Cc1ccc(-c2nc3cc(N)ccc3o2)cc1,4.5%,u,13.0%,8.2
CCc1ccccc1NC(=O)[C@H](Cc1ccccc1)N1Cc2ccccc2C1=O,x,x,-0.2%,x
CC(C)(C)c1ccc(-c2nc3cc(N)ccc3o2)cc1,1.8%,17.0%,7.8%,-83.7*
O=C(NC(Cc1c[nH]c2ccccc12)C(=O)Nc1ccc(OC(F)(F)F)cc1)c1cccs1 (centres undefined),4.5%,-0.1%[15.4 µM],0.0%,-70.8*
CSc1ncnc2c1ncn2CCCNCc1cccc2ccccc12,x,-25.0%,x,11.8
NNC(=O)CSc1nc(-c2ccccc2)nc2c1CCCC2,-5.9%,12.0%,-0.2%,-69.1*
Cc1ccc2nc(Cl)c(/C=N/NC(=O)c3ccccc3O)cc2c1,35.5µM*,-11.3%,0.7%,-11.1
CC(C(=O)Nc1nc(-c2ccc(F)c(F)c2)cs1)N1C(=O)C2CC=CCC2C1=O (centres undefined),35.5µM*,-3.1%,0.8%,u
Cc1ccc(S(=O)(=O)c2ccc([N+](=O)[O-])o2)cc1,-5.2%,-13.2%,x,-60.3*
O=C(CS(=O)(=O)c1nc(-c2ccc(Cl)cc2)cn1-c1ccccc1)Nc1cccc(Cl)c1,x,x,-0.9%,u
CC(C)c1cnc2c(c1SCC(=O)Nc1cccc([N+](=O)[O-])c1)c(=O)n(C)c(=O)n2C,x,x,5.7%,-19.0
CC(C)Sc1nc2sc3c(c2c(=O)n1-c1ccccc1)CCCC3,x,x,3.5%,-15.3
Nc1nonc1-n1nnc(C(=O)N/N=C/c2ccc3c(c2)OCO3)c1-c1ccccc1,35.5µM*,-4.6%[15.4 µM],3.0%,-12.6
Cc1ccc2nc(Cl)c(/C=N/NC(=O)[C@H]3C[C@@H]3c3ccccc3)cc2c1,1.9%,-1.4%[15.4 µM],1.5%,13.4
CCCCN(C)CCn1c(=S)[nH]c2cc(OCC)c(OCC)cc2c1=O,-6.8%,-68.2%,-1.3%,4.9
COc1ccc(C(=O)NCC(=O)Nc2ccc(F)cc2)cc1OC,5.6%,12.8%,-1.4%,5.0
SMILES,gsp antagonist,gsp agonist,RXFP1 agonist,RXFP1 antag
CC1=C(C(=O)Nc2ccc(C(=O)N3CCN(c4cccc(Cl)c4)CC3)cc2)SCCO1,u,30.2%,0.7%,3.8
CC(=O)N[C@@H](CCC(N)=O)C(=O)O,x,x,x,-8.7
C[C@H]1O[C@H](O[C@H]2[C@H](O)[C@@H](O)[C@@H](O[C@H]3[C@H](O)[C@@H](O)[C@H](O)O[C@@H]3CO)O[C@@H]2CO)[C@H](O)[C@@H](O)[C@@H]1N[C@H]1C=C(CO)[C@@H](O)[C@H](O)[C@H]1O,x,x,x,-5.0
CO/N=C(\C(=O)N[C@@H]1C(=O)N2C(C(=O)OCOC(=O)C(C)(C)C)=C(C)CS[C@H]12)c1csc(N)n1,x,x,x,-35.6
Cc1cc(O)c(C)c(C)c1O,x,x,x,26.1
CCc1nn(Cc2cc(C)ccc2C)c(=O)c2cc3cc(C)ccc3n12,x,x,-0.1%,-3.2
O=C(Nc1ccccc1)Nc1ncc([N+](=O)[O-])s1,28.2µM*,-12.1%[15.4 µM],1.0%,-17.9
O=C1c2[nH]nc(-c3ccccc3O)c2C(c2cccc(O)c2)N1Cc1ccncc1 (centres undefined),x,x,1.5%,-10.7
OCCN1CCN(c2nc(-c3ccccc3)c3cc(Br)ccc3n2)CC1,6.0%,4.8%,7.8%,-69.9*
CCc1ccc2oc(-c3ccc(OC)cc3)cc(=Nc3c(C)n(C)n(-c4ccccc4)c3=O)c2c1,28.2µM*,-0.8%,2.0%,-23.3
CCOc1cc2[nH]c(=S)n(CCOC)c(=O)c2cc1OCC,8.6%,4.47µM*,-0.8%,u
CC1=CC2=NC(=O)/C(=C\c3ccc(OC(=O)c4ccco4)cc3)C(=N)N2O1,14.1%,-16.5%,-0.7%,-21.8
Fc1ccc(CN2CCc3nc(N4CCN(c5ccccc5F)CC4)ncc3C2)c(F)c1,x,x,-4.1%,-5.9
CCc1ccc(C2c3c(-c4ccccc4O)n[nH]c3C(=O)N2Cc2ccncc2)cc1 (centres undefined),x,x,-0.9%,-82.7*
O=C(Nc1nc2cc3c(cc2s1)OCCO3)C1CCCCC1,-7.0%,u,0.0%,-68.1*
O=C1c2cc(S(=O)(=O)NCCO)ccc2-c2ccc(S(=O)(=O)NCCO)cc21,7.9%,0.0%[15.4 µM],4.0%,4.5
COc1ccc(CNC(=O)Cn2c(=O)oc3cc(S(=O)(=O)NCc4ccccc4)ccc32)cc1,x,x,-0.9%,-31.5
Cc1cccc(C(=O)N(Cc2ccco2)Cc2ccccc2F)c1,x,x,-2.8%,-71.9*
CCCn1c(=S)[nH]c2cc(C(=O)N(CCO)Cc3ccccc3)ccc2c1=O,-27.1%,-13.2%,3.1%,-74.7*
CCOc1ccccc1C1CC(=O)NC(C)=C1C(=O)OC1CCCCCC1 (centres undefined),x,x,16.1%,x
CC(=O)c1cc(-c2ccccc2)n(CC(=O)Nc2ccc(C)cc2C)c1C,x,x,-0.5%,6.5
Cc1ccc(CCNC(=O)c2c3c(nc4ccccc24)C(=O)N(C2CCCCC2)C3)cc1,x,x,2.1%,-71.6*
CCOC(=O)N1CCC(Nc2ccc(Cl)cc2N)CC1,x,x,x,-22.3
CC(C)n1nc(-c2cc3cc(O)ccc3[nH]2)c2c(N)ncnc21,x,x,x,-37.8
O=C(Nc1ccc(Cl)c(Cl)c1)Oc1ccc(NC(=O)c2ccco2)cc1,39.8µM*,-14.4%,-0.6%,7.3
Cc1ccc(Cn2c(C(C)NC(=O)c3ccccc3)nc3ccccc32)cc1 (centres undefined),x,x,3.3%,-2.4
CN(CCOc1ccc(Cl)cc1)C(=O)c1cc(-c2ccco2)nc2ccccc12,u,-3.1%,2.6%,-69.6*
COc1cccc(C(C(=O)NCc2ccccc2)N(C(=O)Cn2nnc3ccccc32)c2cccc(C(C)=O)c2)c1 (centres undefined),x,x,-1.5%,-23.9
O=C(Nc1cc(C(=O)N2CCCC2)ccc1N1CCCC1)c1ccccc1F,6.31µM*,u,-1.0%,-26.2
Cc1nc2c(C(=O)NCCc3ccc(Cl)cc3)cnn2c(C)c1Cc1ccc(F)cc1,x,x,-1.1%,-61.4*
